Experimental data published in PubChem BioAssay.
The other results are listed elsewhere or left out. Calls of active or inactive are those of the source.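 The calls were made as follows, unless noted: active = ratio signal rise beyond 5 SD above unstimulated control wells' mean, seen in both duplicate runs; inactive = the rest.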

Legend:
[1] = nonspecific voltage dye response without TRPC6 – cell-based, parental HEK293, counter-screen for TRPC6 modulator project, confirmation (AID 488924;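 active = membrane potential signal moves up or down beyond 5 SD from buffer-only wells, on both duplicate plates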); conditions: parental HEK293, membrane potential dye fluorescence; at 10 µM
[2] = membrane potential response modulators in host HEK293 cells – cell-based, second counter-screen, parental HEK293, membrane potential dye, counter-screen for TRPC6 modulator project, confirmation (AID 488926;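 active = membrane potential signal drops by more than 5 SD from the mean control signal, in both duplicate plates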;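 as to inhibition: plate controls were acetylcholine ECmax control wells for no effect and buffer only wells for full effect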); conditions: parental HEK293, membrane potential dye fluorescence, at 10 µM, after compound, maximal acetylcholine stimulation; hits give high values
[3] = system: Transient receptor potential cation channel subfamily C member 4 (mouse); test: off-target membrane potential effects via mouse TRPC4 – cell-based, HEK293 TRPC4/mu-opioid, membrane potential dye, selectivity assay for TRPC6 modulator project, confirmation (AID 488927;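 active = membrane potential signal moved up or down beyond 5 SD of buffer control wells, in both duplicate plates, actives on both sides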;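 as to percent change from control (negative = decrease, positive = increase): plate controls were assay buffer wells for no effect and DAMGO maximal-effect wells for full effect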); conditions: membrane potential fluorescence, at 10 µM
[4] = system: TRPC4 (transient receptor potential cation channel C4), mouse; test: DAMGO-evoked mouse TRPC4 response blockade – cell-based, second screen, HEK293 TRPC4/mu-opioid, membrane potential dye, selectivity assay for TRPC6 modulator project, confirmation (AID 488928;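 active = drop in membrane potential signal beyond 5 SD of the control wells in both duplicate plates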;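 also: TRPC4 counter screen for TRPC6 hits run under conditions tuned for TRPC6 not TRPC4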); conditions: membrane potential dye fluorescence, at 10 µM, stimulated with maximal-effect DAMGO; hits give high values
[5] = molecular target: Short transient receptor potential channel 6 (Mus musculus) (UniProt Q61143); test: blockers of TRPC6 cation channel activity – HEK293 cells, membrane potential dye, duplicate, confirmation (AID 488960;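 active = fluorescence ratio falls more than 5 SD below the full-stimulation control mean, in both duplicate runs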;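 as to inhibition: integrated fluorescence ratio of peak minus minimum over baseline after agonist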); conditions: ACh-evoked depolarization, at 10 µM; hits give high values
Sequence of Short transient receptor potential channel 6 (Mus musculus) (Q61143 whole entry, looked up): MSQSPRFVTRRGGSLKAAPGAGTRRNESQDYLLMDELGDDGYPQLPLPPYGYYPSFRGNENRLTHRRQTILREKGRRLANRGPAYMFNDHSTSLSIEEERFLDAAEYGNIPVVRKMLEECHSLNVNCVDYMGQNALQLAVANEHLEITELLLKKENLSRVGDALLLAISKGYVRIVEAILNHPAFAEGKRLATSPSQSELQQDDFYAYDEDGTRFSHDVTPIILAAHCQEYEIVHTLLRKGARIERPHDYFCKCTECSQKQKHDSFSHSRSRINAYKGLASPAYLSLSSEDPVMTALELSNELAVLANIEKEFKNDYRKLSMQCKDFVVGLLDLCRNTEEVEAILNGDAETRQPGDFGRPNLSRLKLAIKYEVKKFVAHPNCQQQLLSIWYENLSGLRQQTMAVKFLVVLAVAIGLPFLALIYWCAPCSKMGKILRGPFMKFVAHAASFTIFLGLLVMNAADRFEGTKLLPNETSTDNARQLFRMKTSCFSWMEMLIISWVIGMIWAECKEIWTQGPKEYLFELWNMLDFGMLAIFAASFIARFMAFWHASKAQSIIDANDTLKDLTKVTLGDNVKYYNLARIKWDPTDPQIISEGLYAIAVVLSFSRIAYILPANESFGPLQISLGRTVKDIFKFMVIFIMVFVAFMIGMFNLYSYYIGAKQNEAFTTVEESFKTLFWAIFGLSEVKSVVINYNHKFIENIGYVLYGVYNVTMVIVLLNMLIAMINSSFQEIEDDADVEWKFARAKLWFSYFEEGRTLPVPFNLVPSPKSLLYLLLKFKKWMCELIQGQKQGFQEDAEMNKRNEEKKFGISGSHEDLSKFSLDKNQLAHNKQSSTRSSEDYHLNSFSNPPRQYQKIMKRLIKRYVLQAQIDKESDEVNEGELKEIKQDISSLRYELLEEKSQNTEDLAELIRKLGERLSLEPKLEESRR

[6] = molecular target: Short transient receptor potential channel 6 (Mus musculus) (UniProt Q61143); test: mouse TRPC6 channel activators, confirmation, HEK293 cells, membrane potential dye, duplicate (AID 488961); conditions: HEK293-TRPC6 membrane potential dye fluorescence, FDSS, at 10 µM; hits give high values
[7] = nonspecific flux increase, KCNQ1-free cells – parental CHO cells, counter-screen for KCNQ1 potentiator project (AID 493006;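 active = duplicate-averaged activation above buffer control mean plus 5 SD of those controls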;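 as to activation: fluorescence ratio of max minus min over baseline after K+ and Tl+ depolarization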); conditions: parental CHO-K1 cells, FluxOR thallium flux, at 10 µM; hits give high values
[8] = molecular target: Potassium voltage-gated channel subfamily KQT member 1 (Homo sapiens) (UniProt P51787); test: enhancement of KCNQ1 channel thallium flux – FluxOR thallium flux, CHO cells, duplicates, confirmation (AID 493007;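 active = potentiation averaged over duplicate wells exceeding buffer-only control mean by more than 3 SD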;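 as to outcome: cells depolarized by a potassium plus thallium sulfate stimulus after compound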;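 as to potentiation: 0% = buffer-only wells and 100% = R-L3 activator control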); conditions: KCNQ1 cell line, FluxOR thallium flux fluorescence, at 10 µM; hits give high values, % of reference activator effect, buffer zero
Sequence of Potassium voltage-gated channel subfamily KQT member 1 (Homo sapiens) (P51787 whole entry, looked up): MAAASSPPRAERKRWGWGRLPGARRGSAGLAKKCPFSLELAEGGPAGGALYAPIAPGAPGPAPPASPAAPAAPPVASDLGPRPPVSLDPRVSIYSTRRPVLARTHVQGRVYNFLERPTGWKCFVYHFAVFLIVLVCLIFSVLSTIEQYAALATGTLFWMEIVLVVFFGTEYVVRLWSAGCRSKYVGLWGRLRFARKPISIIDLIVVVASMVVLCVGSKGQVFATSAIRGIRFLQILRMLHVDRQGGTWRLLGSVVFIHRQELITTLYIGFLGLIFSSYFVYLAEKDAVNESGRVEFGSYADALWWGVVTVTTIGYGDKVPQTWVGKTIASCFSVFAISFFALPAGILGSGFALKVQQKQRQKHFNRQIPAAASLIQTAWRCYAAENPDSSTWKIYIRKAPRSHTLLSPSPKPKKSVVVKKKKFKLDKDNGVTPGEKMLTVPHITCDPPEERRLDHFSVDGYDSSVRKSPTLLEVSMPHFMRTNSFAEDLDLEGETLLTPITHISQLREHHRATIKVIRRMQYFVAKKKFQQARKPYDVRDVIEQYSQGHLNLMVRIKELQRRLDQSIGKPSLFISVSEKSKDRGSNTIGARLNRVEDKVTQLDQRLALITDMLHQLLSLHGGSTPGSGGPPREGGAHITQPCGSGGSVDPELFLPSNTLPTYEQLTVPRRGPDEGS

[9] = molecular target: Potassium voltage-gated channel subfamily KQT member 2 (Rattus norvegicus) (UniProt O88943); test: KCNQ2 thallium flux enhancement – KCNQ2-CHO-K1 cells, selectivity assay for KCNQ1 potentiator project (AID 493009;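 active = mean duplicate potentiation above the buffer control mean plus 5 SD of buffer wells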;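 also: assay conditions were tuned for KCNQ1 rather than KCNQ2 modulators; signal is max minus min fluorescence divided by baseline after thallium stimulus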); conditions: FluxOR thallium flux fluorescence, at 10 µM; hits give high values, scaled: buffer 0, activator control 100
Sequence of Potassium voltage-gated channel subfamily KQT member 2 (Rattus norvegicus) (O88943 whole entry, looked up): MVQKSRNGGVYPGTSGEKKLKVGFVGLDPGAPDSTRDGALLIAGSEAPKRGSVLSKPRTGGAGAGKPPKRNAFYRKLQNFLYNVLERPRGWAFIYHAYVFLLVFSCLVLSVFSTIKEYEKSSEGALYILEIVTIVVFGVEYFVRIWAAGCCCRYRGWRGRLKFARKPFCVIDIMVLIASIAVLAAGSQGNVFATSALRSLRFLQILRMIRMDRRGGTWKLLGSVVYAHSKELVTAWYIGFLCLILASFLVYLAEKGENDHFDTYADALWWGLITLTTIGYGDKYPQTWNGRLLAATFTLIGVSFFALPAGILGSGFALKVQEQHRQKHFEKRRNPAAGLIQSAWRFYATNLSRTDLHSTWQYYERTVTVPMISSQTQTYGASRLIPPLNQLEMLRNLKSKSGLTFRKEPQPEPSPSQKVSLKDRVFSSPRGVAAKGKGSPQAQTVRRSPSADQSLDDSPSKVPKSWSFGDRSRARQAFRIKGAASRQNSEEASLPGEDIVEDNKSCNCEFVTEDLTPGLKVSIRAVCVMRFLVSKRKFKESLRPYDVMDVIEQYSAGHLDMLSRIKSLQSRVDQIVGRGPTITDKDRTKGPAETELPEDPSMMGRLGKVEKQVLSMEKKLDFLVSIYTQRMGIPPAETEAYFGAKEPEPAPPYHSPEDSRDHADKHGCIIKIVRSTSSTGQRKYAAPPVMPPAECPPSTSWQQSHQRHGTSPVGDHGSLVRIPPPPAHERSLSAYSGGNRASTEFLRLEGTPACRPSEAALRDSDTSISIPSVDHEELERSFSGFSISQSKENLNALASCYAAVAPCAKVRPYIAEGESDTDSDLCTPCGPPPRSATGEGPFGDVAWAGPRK

[10] = molecular target: Potassium voltage-gated channel subfamily KQT member 1 (Homo sapiens) (UniProt P51787); test: KCNQ1 activators by electrophysiology – IonWorks patch clamp, KCNQ1-CHO cells, orthogonal assay for KCNQ1 potentiator project, confirmation (AID 493184;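 active = current rise at least 3 SD above the untreated control mean in each of two repeat wells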); conditions: automated patch clamp current, at 10 µM; hits give high values

CCc1ccc(OCC(=O)N(Cc2ccccc2)C2CCS(=O)(=O)C2)cc1 (configuration not stated)
inactive: outcome [1] | outcome [2] | outcome [4] | outcome [5] | outcome [6]
active: percent change from control (negative = decrease, positive = increase) [3] 8.5%

CN1CCN(c2nc(Nc3ccc(O)cc3)nc3ccccc23)CC1
active: membrane potential signal change [1] -221% | inhibition [2] 65.5% | percent change from control (negative = decrease, positive = increase) [3] -38% | inhibition [4] 71% | inhibition [5] 67.5%
inactive: outcome [6]

Cc1ccccc1NC(=O)CNc1ccccc1N1CCCCC1
active: inhibition [4] 52.5%
inactive: outcome [1] | outcome [2] | outcome [3] | outcome [5] | outcome [6]

O=C(CN1CCCCCC1)NCCN1C(=O)S/C(=C\c2ccccc2Cl)C1=O
active: inhibition [4] 36%
inactive: outcome [1] | outcome [2] | outcome [3] | outcome [5] | outcome [6]

Cc1cc(N2CCN(S(=O)(=O)c3ccc(C)c(C)c3)CC2)c2ccccc2n1
inactive: outcome [1] | outcome [2] | outcome [5] | outcome [6]
active: percent change from control (negative = decrease, positive = increase) [3] -10.5% | inhibition [4] 65%

COc1ccccc1C(CNC(=O)c1cccc(NS(=O)(=O)c2ccc(Br)cc2)c1)N(C)C (configuration not stated)
inactive: outcome [1] | outcome [2] | outcome [3] | outcome [6]
active: inhibition [4] 32.5% | inhibition [5] 44%

COc1cc2c(cc1OC)C(/C=C/c1ccco1)=NCC2
active: membrane potential signal change [1] -362% | inhibition [2] 83% | percent change from control (negative = decrease, positive = increase) [3] -64% | inhibition [4] 62% | inhibition [5] 72.5%
inactive: outcome [6]

Cc1ccc2c(c1)C1CN(C)CCC1N2C(=S)Nc1ccc(Cl)cc1Cl (configuration not stated)
inactive: outcome [1] | outcome [2] | outcome [5] | outcome [6]
active: percent change from control (negative = decrease, positive = increase) [3] -10% | inhibition [4] 49.5%

CC(C)(C)Nc1nc(-c2ccccn2)nc2ccccc12
active: membrane potential signal change [1] -424% | inhibition [2] 77% | percent change from control (negative = decrease, positive = increase) [3] -58% | inhibition [4] 74% | inhibition [5] 56.5%
inactive: outcome [6]

c1ccc(C2CNCc3c2ccc2ccccc32)cc1 (configuration not stated)
active: inhibition [4] 81.5% | inhibition [5] 58%
inactive: outcome [1] | outcome [2] | outcome [3] | outcome [6]

Cc1cc(C)c2nc3nc(C)cc(C)c3c(N)c2c1
active: inhibition [2] 76.5% | percent change from control (negative = decrease, positive = increase) [3] -31% | inhibition [4] 48%
inactive: outcome [1] | outcome [5] | outcome [6]

O=C(C1CCN(S(=O)(=O)Cc2ccccc2)CC1)N1CCCc2ccccc21
active: membrane potential signal change [1] 90% | percent change from control (negative = decrease, positive = increase) [3] 8.5%
inactive: outcome [2] | outcome [4] | outcome [5] | outcome [6]

O=C(NC1C2CC3CC(C2)CC1C3)c1ccc(N2CCNCC2)c([N+](=O)[O-])c1 (configuration not stated)
active: membrane potential signal change [1] -120% | percent change from control (negative = decrease, positive = increase) [3] -22% | inhibition [4] 70.5% | inhibition [5] 57.5%
inactive: outcome [2] | outcome [6]

S=c1nc(Cc2ccccc2)[nH]c2ccccc12
active: activation [7] 280% | potentiation [8] 110% | potentiation [9] 415%
inactive: outcome [10]

O=C(O)c1ccc(NC(=O)c2ccc(COc3ccc(Cl)cc3)o2)cc1
inactive: outcome [1] | outcome [2] | outcome [3] | outcome [4] | outcome [5] | outcome [6]

Cc1nn(Cc2ccc(C(=O)N3N=C(C(F)F)CC3(O)C(F)F)cc2)c(C)c1[N+](=O)[O-] (configuration not stated)
active: percent change from control (negative = decrease, positive = increase) [3] -17.5%
inactive: outcome [1] | outcome [2] | outcome [4] | outcome [5] | outcome [6]

CN(C)c1cc(N)c2ccccc2n1 (tested in a mixture with another compound)
active: membrane potential signal change [1] -230% | percent change from control (negative = decrease, positive = increase) [3] -40.5% | inhibition [4] 82% | inhibition [5] 69.5%
inactive: outcome [2] | outcome [6]

O=C(C[n+]1ccc2c(c1)nnn2-c1ccccc1)c1ccc(Cl)cc1
active: membrane potential signal change [1] -110% | percent change from control (negative = decrease, positive = increase) [3] -37.5% | inhibition [4] 62% | inhibition [5] 56%
inactive: outcome [2] | outcome [6]

COc1ccc(Cn2c(-c3ccc(Cl)cc3)c[n+]3ccccc23)cc1
active: membrane potential signal change [1] -296% | percent change from control (negative = decrease, positive = increase) [3] -51.5% | inhibition [4] 48% | inhibition [5] 50.5%
inactive: outcome [2] | outcome [6]

CCC(C)(C)NC(=O)CN(C(=O)CCC(=O)Nc1nccs1)c1ccc2c(c1)OCO2
inactive: outcome [1] | outcome [2] | outcome [3] | outcome [4] | outcome [5] | outcome [6]

CCCC(=O)Nc1ccc(C(=O)NCCCn2ccnc2)cc1
inactive: outcome [1] | outcome [2] | outcome [3] | outcome [4] | outcome [5] | outcome [6]

Cn1c(/C(C#N)=C2/CCCCCN2)nc2ccccc21
inactive: outcome [1] | outcome [2] | outcome [3] | outcome [4] | outcome [5] | outcome [6]

CCOc1ccc2[nH]c(=O)c(CN(Cc3ccc(C)cc3)C(=O)N3CCCC3)cc2c1
inactive: outcome [7] | outcome [8] | outcome [9] | outcome [10]

Cc1ccc(-n2c(C)cc(/C=N/NC(=O)CC3(C)OCCO3)c2C)c(C)c1
inactive: outcome [7] | outcome [8] | outcome [9] | outcome [10]

CC(C)(C)c1ccc(Oc2ccc(N)cn2)cc1
inactive: outcome [10]
active: activation [7] 260% | potentiation [8] 81.5% | potentiation [9] 282%
